Data taken from PubChem BioAssay (Tox21).
Inconclusive results are not listed. Entries that show only a call come without a potency. Active and inactive are the calls of the source. Unless noted, calls come from the whole dose curve; as a rule, active = well fitted cell-killing curve with a large enough effect in the repeat runs; inconclusive = weak or mixed curves; inactive = no such curve, though single readings can be large or run the other way.

System: not listed separately
Assay: qHTS assay to identify small molecule agonists of the peroxisome proliferator-activated receptor delta (PPARd) signaling pathway - cell viability counter screen (AID 743211); note: nearly all actives have a fitted effect of over 55% in size; note: potency is the fitted concentration of half-maximal effect
Settings: PPARd-bla HEK293H viability, CellTiter-Glo luminescence, 17 h; series mostly up to 62.6 µM
Summary of the method: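 PPARd-bla HEK293H cells (3000/well) were pre-incubated 5 h at 37 C, then exposed to compound for 17 h at 37 C. After 2 h with LiveBLAzer substrate, CellTiter-Glo was added to the same wells; luminescence read after 30 min at room temperature.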

| Structure (SMILES) | Potency |
| --- | --- |
| O=C(/C=C/c1ccc(O)c(O)c1)O[C@@H]1C[C@](O)(C(=O)O)C[C@@H](O)[C@H]1O | inactive |
| CCOC(=O)[C@H](CCc1ccccc1)N[C@H]1CCc2ccccc2N(CC(=O)O)C1=O | 29.8 µM (active) |
| O=C(O)Cc1cc(I)c(Oc2ccc(O)c(I)c2)c(I)c1 | inactive |
| CC(=O)c1c(C)c([N+](=O)[O-])c(C(C)(C)C)c([N+](=O)[O-])c1C | inactive |
| CC(C)NCC(O)c1cc(O)cc(O)c1 (stereo not drawn) | inactive |
| Cc1ncsc1CCO | inactive |
| Cc1cccc(C(C)(C)C)c1O | inactive |
| O=C(O)c1cccc(N(Cc2cccnc2)c2ccc(OC(F)F)c(OC(F)F)c2)c1 | inactive |
| O=C(Cl)c1ccc([N+](=O)[O-])cc1 | inactive |
| NC(N)=NN=C(/C=C/c1ccc([N+](=O)[O-])o1)/C=C/c1ccc([N+](=O)[O-])o1 | 9.44 µM (active) |
| CCCCCCc1ccc(N)cc1 | inactive |
| CC(C)(C)c1ccc(S)cc1 | inactive |
| COc1ccc([C@@H]2Sc3ccccc3N(CCN(C)C)C(=O)[C@@H]2OC(C)=O)cc1 | inactive |
| CCCCCCCCCC=O | inactive |
| N=C(N=C(N)N)N1CCOCC1 | inactive |
| CCOc1cc(OCC)c(C(=O)CCC(=O)O)cc1OCC | inactive |
| Oc1ccc(O)c2c(O)cccc12 | inactive |
| CCOC(=S)SSC(=S)OCC | inactive |

| Structure (SMILES) | Potency |
| --- | --- |
| CCOc1nc2cccc(C(=O)O)c2n1Cc1ccc(-c2ccccc2-c2nn[nH]n2)cc1 | inactive |
| C[C@@H](C1=C(CCN(C)C)Cc2ccccc21)c1ccccn1 | inactive |
| SC1CCCC1 | inactive |
| CCN(CC)CCOC(=O)C1(c2ccccc2)CCCC1 | inactive |
| CC(C(=O)O)c1ccc(-c2ccccc2)c(F)c1 (stereo not drawn) | inactive |
| CCCCCCCCCCCCCCCBr | inactive |
| O=C1c2cccc(O)c2C(=O)c2c(O)cc(CO)cc21 | inactive |
| NCc1ccccc1 | inactive |
| C1=Cc2ccccc2C1 | inactive |
| CN(C)CC/C=C1\c2ccccc2COc2ccccc21 | 26.6 µM (active) |
| C=CC(C)(CCC=C(C)C)OC(=O)c1ccccc1 (stereo not drawn) | inactive |
| CCN(CC)CCNC(C(=O)OCCC(C)C)c1ccccc1 (stereo not drawn) | inactive |
| CC(C)(C)C1CCCCC1O (stereo not drawn) | inactive |
| Cc1ccc(C(=O)C(C)CN2CCCCC2)cc1 (stereo not drawn) | inactive |
| c1ccc(OCc2ccc(CCCN3CCOCC3)cc2)cc1 | inactive |
| O=C(C(=O)c1ccc(Br)cc1)c1ccc(Br)cc1 | inactive |
| OCC1CC2CC1C1CCC(CO)C21 (stereo not drawn) | inactive |
| C=CC(=O)OCC(C)OCC(C)OCC(C)OC(=O)C=C (stereo not drawn) | 49 µM (active) |

Target: Peroxisome proliferator-activated receptor delta (Homo sapiens) (UniProt Q03181)
Assay: qHTS assay to identify small molecule agonists of the peroxisome proliferator-activated receptor delta (PPARd) signaling pathway (AID 743212; calls by dose curve)
Settings: HEK293H PPARd-UAS-bla, beta-lactamase FRET ratio, 17 h; series mostly up to 62.6 µM
Summary of the method: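 Cells expressing a UAS-driven beta-lactamase reporter (PPARd-bla HEK293H) were given test compounds after a 5 h settle and kept at 37 C. Reporter activity was then measured as FRET fluorescence using LiveBLAzer B/G substrate.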

Chain of Peroxisome proliferator-activated receptor delta (Homo sapiens) (Q03181 whole entry, looked up): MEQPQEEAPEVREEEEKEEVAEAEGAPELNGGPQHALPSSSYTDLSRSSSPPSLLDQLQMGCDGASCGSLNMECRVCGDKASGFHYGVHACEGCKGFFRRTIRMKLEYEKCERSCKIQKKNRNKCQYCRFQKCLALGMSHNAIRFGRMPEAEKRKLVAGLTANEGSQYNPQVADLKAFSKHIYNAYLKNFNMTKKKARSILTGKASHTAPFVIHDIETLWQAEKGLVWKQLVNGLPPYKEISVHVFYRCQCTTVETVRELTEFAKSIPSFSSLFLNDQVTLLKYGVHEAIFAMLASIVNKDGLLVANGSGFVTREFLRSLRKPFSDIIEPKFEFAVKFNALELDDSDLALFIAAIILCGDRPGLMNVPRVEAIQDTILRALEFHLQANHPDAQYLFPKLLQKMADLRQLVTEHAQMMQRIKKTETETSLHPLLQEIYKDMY

| Structure (SMILES) | outcome |
| --- | --- |
| O=C(/C=C/c1ccc(O)c(O)c1)O[C@@H]1C[C@](O)(C(=O)O)C[C@@H](O)[C@H]1O | inactive |
| Cc1ncsc1CCO | inactive |
| CC(C)(C)c1ccc(S)cc1 | inactive |
| N=C(N=C(N)N)N1CCOCC1 | inactive |
| Oc1ccc(O)c2c(O)cccc12 | inactive |
| CCOC(=S)SSC(=S)OCC | inactive |
| C[C@@H](C1=C(CCN(C)C)Cc2ccccc21)c1ccccn1 | inactive |
| CCCCCCCCCCCCCCCBr | inactive |
| C1=Cc2ccccc2C1 | inactive |
| CCN(CC)CCNC(C(=O)OCCC(C)C)c1ccccc1 (stereo not drawn) | inactive |
| CC(C)(C)C1CCCCC1O (stereo not drawn) | inactive |
| O=C(C(=O)c1ccc(Br)cc1)c1ccc(Br)cc1 | inactive |
| OCC1CC2CC1C1CCC(CO)C21 (stereo not drawn) | inactive |

System: not listed separately
Assay: qHTS assay to identify small molecule antagonists of the peroxisome proliferator-activated receptor delta (PPARd) signaling pathway - cell viability counter screen (AID 743213); note: nearly all actives have a fitted effect of over 50% in size; note: potency is the fitted concentration of half-maximal effect
Settings: PPARd-bla HEK293H viability, CellTiter-Glo luminescence, 17 h; series mostly up to 62 µM
Summary of the method: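 Luminescence from CellTiter-Glo, added after the bla read and incubated 30 min at room temperature, gives viability of HEK293H PPARd-bla cells exposed to compounds for 17 h at 37 C with 300 nM L165041.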

| Structure (SMILES) | Potency |
| --- | --- |
| O=C(/C=C/c1ccc(O)c(O)c1)O[C@@H]1C[C@](O)(C(=O)O)C[C@@H](O)[C@H]1O | inactive |
| CCOC(=O)[C@H](CCc1ccccc1)N[C@H]1CCc2ccccc2N(CC(=O)O)C1=O | 26.6 µM (active) |
| O=C(O)Cc1cc(I)c(Oc2ccc(O)c(I)c2)c(I)c1 | inactive |
| CC(=O)c1c(C)c([N+](=O)[O-])c(C(C)(C)C)c([N+](=O)[O-])c1C | inactive |
| CC(C)NCC(O)c1cc(O)cc(O)c1 (stereo not drawn) | inactive |
| Cc1ncsc1CCO | inactive |
| O=C(Cl)c1ccc([N+](=O)[O-])cc1 | inactive |
| NC(N)=NN=C(/C=C/c1ccc([N+](=O)[O-])o1)/C=C/c1ccc([N+](=O)[O-])o1 | 9.44 µM (active) |
| CCCCCCc1ccc(N)cc1 | inactive |
| CN(C)C/C=C(/c1ccc(Br)cc1)c1cccnc1 | inactive |
| CC(C)(C)c1ccc(S)cc1 | inactive |
| CCCCCCCCCC=O | inactive |
| CCOc1cc(OCC)c(C(=O)CCC(=O)O)cc1OCC | inactive |
| CCOc1nc2cccc(C(=O)O)c2n1Cc1ccc(-c2ccccc2-c2nn[nH]n2)cc1 | inactive |
| C[C@@H](C1=C(CCN(C)C)Cc2ccccc21)c1ccccn1 | inactive |
| SC1CCCC1 | inactive |
| CCN(CC)CCOC(=O)C1(c2ccccc2)CCCC1 | inactive |
| CC(C(=O)O)c1ccc(-c2ccccc2)c(F)c1 (stereo not drawn) | inactive |
| CCCCCCCCCCCCC(=O)O | inactive |
| CCCCCCCCCCCCCCCBr | inactive |
| O=C1c2cccc(O)c2C(=O)c2c(O)cc(CO)cc21 | inactive |
| NCc1ccccc1 | inactive |
| C1=Cc2ccccc2C1 | inactive |
| C=CC(C)(CCC=C(C)C)OC(=O)c1ccccc1 (stereo not drawn) | inactive |
| CCN(CC)CCNC(C(=O)OCCC(C)C)c1ccccc1 (stereo not drawn) | inactive |
| CC(C)(C)C1CCCCC1O (stereo not drawn) | inactive |
| Cc1ccc(C(=O)C(C)CN2CCCCC2)cc1 (stereo not drawn) | inactive |
| c1ccc(OCc2ccc(CCCN3CCOCC3)cc2)cc1 | inactive |
| O=C(C(=O)c1ccc(Br)cc1)c1ccc(Br)cc1 | inactive |
